Source: PubChem BioAssay (EPA / NIEHS)
Records with an inconclusive call do not appear. Active and inactive are the calls of the source. The calls were made as follows, unless noted: active = hit-call score of the fitted dose curve at least 0.9, where 1 is the maximum; inactive = score below 0.9.

What was measured:
[1] = ATG_PBREM_CIS: Attagene CIS-FACTORIAL HepG2 Assay for human Phenobarbital-responsive Enhancer Module (PBREM) (AID 2282955); conditions: HepG2 PBREM cis-reporter, Attagene multiplexed transcription; actives raise or lower the signal
How it was run: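 Endogenous transcription factor activity was read from reporter transcripts in transiently transfected human HepG2 liver cells after 24 h dosing. RT-PCR products were fluorescently labelled, HpaI-cut and sized by capillary electrophoresis; activity fitted bidirectionally against DMSO baseline.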

[2] = target: Paired box protein Pax-6 (Homo sapiens) (UniProt P26367); test: ATG_Pax6_CIS: Attagene CIS-FACTORIAL HepG2 Assay for human Paired Box 6 (PAX6) (AID 2282956); conditions: HepG2 CIS-FACTORIAL PAX6 reporter transcription, RNA readout; actives raise or lower the signal
Sequence of Paired box protein Pax-6 (Homo sapiens) (P26367 whole entry, looked up): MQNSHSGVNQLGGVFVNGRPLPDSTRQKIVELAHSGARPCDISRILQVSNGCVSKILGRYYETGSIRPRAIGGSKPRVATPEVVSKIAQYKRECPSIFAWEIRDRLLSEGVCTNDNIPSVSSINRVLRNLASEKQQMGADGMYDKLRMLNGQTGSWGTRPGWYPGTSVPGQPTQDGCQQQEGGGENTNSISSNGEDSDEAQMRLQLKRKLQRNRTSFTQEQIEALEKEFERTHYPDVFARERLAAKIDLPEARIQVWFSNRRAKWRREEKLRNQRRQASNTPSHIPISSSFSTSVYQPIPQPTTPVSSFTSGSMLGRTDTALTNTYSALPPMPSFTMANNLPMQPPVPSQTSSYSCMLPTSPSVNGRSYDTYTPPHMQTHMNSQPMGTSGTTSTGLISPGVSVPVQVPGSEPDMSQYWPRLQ
How it was run: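 Values derive from bidirectional curve fitting of reporter mRNA signal relative to DMSO. HepG2 cells bearing transfected cis-regulated MRTUs were exposed for 24 h; transcripts were read by RT-PCR and capillary electrophoresis.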

[3] = ATG_PXRE_CIS: Attagene CIS-FACTORIAL HepG2 Assay for human Pregnane X Receptor Element (PXRE) (AID 2282957); conditions: HepG2 Attagene CIS-FACTORIAL PXRE reporter, mRNA; actives raise or lower the signal
How it was run: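 Using HepG2 transfected with multiple reporter transcription units, endogenous factor-driven transcription was scored as reporter mRNA after 24 h exposure.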

[4] = ATG_PPRE_CIS: Attagene CIS-FACTORIAL HepG2 Assay for human Peroxisome Proliferator-activated Response Element (PPRE) (AID 2282958); conditions: HepG2 PPRE cis-element reporter, Attagene transcription factor profiling; actives raise or lower the signal
How it was run: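 Endogenous PPRE-driven transcription is measured in HepG2 cells carrying transfected multi-reporter constructs. Reporter transcripts are quantified by RT-PCR, HpaI digestion and capillary electrophoresis 24 h after dosing. DMSO baseline, bidirectional fit.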

[5] = ATG_RORE_CIS: Attagene CIS-FACTORIAL HepG2 Assay for human RAR-related Orphan Receptor Element (RORE) (AID 2282959); conditions: HepG2 Attagene cis-factorial RORE reporter, mRNA; actives raise or lower the signal
How it was run: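 RORE reporter transcripts reflecting endogenous factor activity were read after 24 h compound exposure of transfected HepG2 cells, using reverse transcription, PCR, fluorescent labelling and capillary electrophoresis sizing. Gain or loss fitted against DMSO.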

[6] = ATG_Sox_CIS: Attagene CIS-FACTORIAL HepG2 Assay for human SRY-box transcription factor (SOX) (AID 2282960); conditions: HepG2 Attagene cis-factorial SOX reporter, mRNA; actives raise or lower the signal
How it was run: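 Reporter transcripts, measured by RT-PCR and capillary electrophoresis of labelled fragments, report endogenous SOX transcription factor activity. Transiently transfected human HepG2 cells receive chemical for 24 h; changes in either direction are fitted relative to DMSO.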

[7] = target: Transcription factor Sp1 (Homo sapiens) (UniProt P08047); test: ATG_Sp1_CIS: Attagene CIS-FACTORIAL HepG2 Assay for human Specificity Protein 1 (Sp1) (AID 2282961); conditions: HepG2 Sp1 cis-reporter transcription, actives raise or lower the signal
Sequence of Transcription factor Sp1 (Homo sapiens) (P08047 whole entry, looked up): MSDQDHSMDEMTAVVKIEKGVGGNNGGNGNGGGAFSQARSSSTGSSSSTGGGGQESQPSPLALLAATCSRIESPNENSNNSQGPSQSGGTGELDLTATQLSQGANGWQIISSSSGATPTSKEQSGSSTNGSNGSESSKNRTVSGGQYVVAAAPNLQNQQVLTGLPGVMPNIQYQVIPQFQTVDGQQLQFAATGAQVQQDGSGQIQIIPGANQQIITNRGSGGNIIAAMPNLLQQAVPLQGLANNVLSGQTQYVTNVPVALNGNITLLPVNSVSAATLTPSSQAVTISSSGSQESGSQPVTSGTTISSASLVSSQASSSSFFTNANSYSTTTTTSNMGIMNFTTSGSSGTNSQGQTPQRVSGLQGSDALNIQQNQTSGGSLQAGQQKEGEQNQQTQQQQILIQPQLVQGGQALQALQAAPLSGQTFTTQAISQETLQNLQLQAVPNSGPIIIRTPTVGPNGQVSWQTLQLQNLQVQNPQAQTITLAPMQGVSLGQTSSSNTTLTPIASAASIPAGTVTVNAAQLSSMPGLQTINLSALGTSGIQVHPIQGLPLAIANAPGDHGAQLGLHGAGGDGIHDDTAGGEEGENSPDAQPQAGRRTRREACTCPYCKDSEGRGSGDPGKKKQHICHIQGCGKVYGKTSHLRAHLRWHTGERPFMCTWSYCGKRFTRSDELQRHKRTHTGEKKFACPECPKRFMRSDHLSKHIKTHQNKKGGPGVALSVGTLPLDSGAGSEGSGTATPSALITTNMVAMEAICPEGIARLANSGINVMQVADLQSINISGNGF
How it was run: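 Read-out is reporter transcript level, measured by RT-PCR and fluorescent capillary electrophoresis after 24 h chemical treatment. System: transiently transfected HepG2 cells reporting endogenous transcription factor activity; gain or loss fitted against DMSO baseline.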

[8] = ATG_SREBP_CIS: Attagene CIS-FACTORIAL HepG2 Assay for human Sterol Regulatory Element Binding (SREBP) (AID 2282962); conditions: HepG2 Attagene cis-factorial SREBP reporter, mRNA; actives raise or lower the signal
How it was run: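 Values derive from bidirectional curve fitting with DMSO as baseline. The underlying measurement is reporter mRNA from cis-element-regulated units in transiently transfected HepG2, quantified by RT-PCR and capillary electrophoresis after 24 h exposure.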

[9] = target: Signal transducer and activator of transcription 3 (Homo sapiens) (UniProt P40763); test: ATG_STAT3_CIS: Attagene CIS-FACTORIAL HepG2 Assay for human Signal Transducer and Activator of Transcription 3 (STAT3) (AID 2282963); conditions: HepG2, Attagene cis-factorial STAT3 reporter transcription; actives raise or lower the signal
Sequence of Signal transducer and activator of transcription 3 (Homo sapiens) (P40763 whole entry, looked up): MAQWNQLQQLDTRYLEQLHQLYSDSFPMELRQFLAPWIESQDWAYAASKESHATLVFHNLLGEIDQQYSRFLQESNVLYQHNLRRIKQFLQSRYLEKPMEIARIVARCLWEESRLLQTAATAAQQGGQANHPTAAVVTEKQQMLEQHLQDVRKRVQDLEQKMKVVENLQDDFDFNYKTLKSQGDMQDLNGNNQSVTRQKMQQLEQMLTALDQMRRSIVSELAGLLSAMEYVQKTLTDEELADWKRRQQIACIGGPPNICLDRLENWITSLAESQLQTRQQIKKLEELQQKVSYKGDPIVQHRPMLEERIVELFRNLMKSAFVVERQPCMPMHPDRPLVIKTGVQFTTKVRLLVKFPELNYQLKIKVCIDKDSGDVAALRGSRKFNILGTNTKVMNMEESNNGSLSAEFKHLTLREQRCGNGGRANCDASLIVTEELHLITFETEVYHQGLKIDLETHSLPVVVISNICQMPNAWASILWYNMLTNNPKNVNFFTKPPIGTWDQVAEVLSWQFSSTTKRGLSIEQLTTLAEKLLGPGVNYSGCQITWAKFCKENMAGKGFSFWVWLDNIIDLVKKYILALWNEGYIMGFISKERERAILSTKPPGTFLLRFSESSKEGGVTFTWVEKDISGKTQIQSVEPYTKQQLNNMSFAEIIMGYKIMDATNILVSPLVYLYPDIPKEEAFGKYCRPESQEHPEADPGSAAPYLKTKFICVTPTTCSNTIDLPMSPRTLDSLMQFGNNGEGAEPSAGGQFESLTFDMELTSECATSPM
How it was run: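 HepG2, MRTU-transfected, 24 h dosing. RNA → RT → PCR → FAM label → HpaI → CE. Bidirectional fit vs DMSO.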

[10] = ATG_TA_CIS: Attagene CIS-FACTORIAL HepG2 Assay for human TA Basal Promoter (AID 2282964); conditions: HepG2 Attagene CIS-factorial TA basal promoter reporter; actives raise or lower the signal
How it was run: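 Transient MRTU transfection of HepG2 preceded 24 h compound exposure. Reporter mRNA levels were then read by RT-PCR with capillary electrophoresis, and this background-control endpoint was fitted bidirectionally to DMSO.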

[11] = ATG_TCF_b_cat_CIS: Attagene CIS-FACTORIAL HepG2 Assay for human T-Cell-Factor with beta-catenin (TCF/b-cat) (AID 2282965); conditions: HepG2 TCF/beta-catenin cis-reporter transcription, actives raise or lower the signal
How it was run: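 In this cis-format system, transfected HepG2 cells report endogenous transcription factor activity. Readout after 24 h exposure is reporter transcript abundance from RT-PCR and capillary electrophoresis, analysed for gain or loss of signal versus DMSO.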

[12] = ATG_TAL_CIS: Attagene CIS-FACTORIAL HepG2 Assay for human TAL Basal Promoter (AID 2282966); conditions: HepG2 Attagene cis-factorial TAL promoter reporter; actives raise or lower the signal;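 also: background control endpoint measuring basal TAL promoter reporter mRNA not a specific factor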
How it was run: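 After 24 hours of chemical exposure, transfected HepG2 cells yielded RNA that was converted to 6-FAM-labelled, HpaI-digested reporter fragments for capillary electrophoresis. Values derive from bidirectional fitting against DMSO controls.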

[13] = ATG_TGFb_CIS: Attagene CIS-FACTORIAL HepG2 Assay for human Transforming Growth Factor (TGF) (AID 2282967); conditions: HepG2 Attagene CIS TGFb reporter, mRNA transcription; actives raise or lower the signal
How it was run: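 After a 24-hour incubation with compound, transfected HepG2 cells were lysed for RNA; reporter cDNA was amplified, fluorescently end-labeled and separated by CE. DMSO served as baseline for bidirectional fits.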

[14] = ATG_VDRE_CIS: Attagene CIS-FACTORIAL HepG2 Assay for human Vitamin D Receptor Element (VDRE) (AID 2282968); conditions: HepG2 VDRE cis-reporter transcription, actives raise or lower the signal
How it was run: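 Steps: transfect HepG2 with multiple reporter transcription units; dose chemicals 24 h; isolate RNA; RT-PCR; label with 6-FAM primer extension; HpaI digest; capillary electrophoresis. Curves fitted both directions against DMSO.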

[15] = target: Nuclear receptor subfamily 1 group I member 3 (Homo sapiens) (UniProt Q14994); test: ATG_CAR_TRANS: Attagene TRANS-FACTORIAL HepG2 Assay for human Constitutive Androstane Receptor (CAR) (AID 2282969; active = hit-call score of the fitted dose curve at least 0.9, where 1 is the maximum;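 also: activators raise reporter mRNA above DMSO so AC50 marks induction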); conditions: HepG2 Attagene TRANS-FACTORIAL CAR reporter
Sequence of Nuclear receptor subfamily 1 group I member 3 (Homo sapiens) (Q14994 whole entry, looked up, the tested form may be a part): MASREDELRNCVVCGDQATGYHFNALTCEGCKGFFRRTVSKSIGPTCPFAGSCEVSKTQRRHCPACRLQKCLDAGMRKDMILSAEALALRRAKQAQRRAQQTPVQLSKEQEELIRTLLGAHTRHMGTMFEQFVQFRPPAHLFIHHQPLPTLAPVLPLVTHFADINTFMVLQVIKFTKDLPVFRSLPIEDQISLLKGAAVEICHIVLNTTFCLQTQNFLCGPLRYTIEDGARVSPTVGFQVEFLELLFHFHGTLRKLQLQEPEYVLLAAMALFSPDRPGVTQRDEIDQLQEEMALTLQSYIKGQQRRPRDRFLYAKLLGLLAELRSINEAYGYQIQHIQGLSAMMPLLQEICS
How it was run: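 Steps: transient transfection of HepG2 with multiple GAL4-UAS reporter units; 24 h compound incubation; RNA isolation, RT-PCR, 6-FAM primer extension, HpaI digest; capillary electrophoresis. Gain-of-signal relative to DMSO negative control.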

[16] = target: Estrogen receptor (Homo sapiens) (UniProt P03372); test: ATG_ERa_TRANS: Attagene TRANS-FACTORIAL HepG2 Assay for human Estrogen Receptor alpha (ERa) (AID 2282970; active = hit-call score of the fitted dose curve at least 0.9, where 1 is the maximum); conditions: HepG2 Attagene TRANS ERa GAL4 reporter, mRNA
Sequence of Estrogen receptor (Homo sapiens) (P03372 whole entry, looked up, the tested form may be a part): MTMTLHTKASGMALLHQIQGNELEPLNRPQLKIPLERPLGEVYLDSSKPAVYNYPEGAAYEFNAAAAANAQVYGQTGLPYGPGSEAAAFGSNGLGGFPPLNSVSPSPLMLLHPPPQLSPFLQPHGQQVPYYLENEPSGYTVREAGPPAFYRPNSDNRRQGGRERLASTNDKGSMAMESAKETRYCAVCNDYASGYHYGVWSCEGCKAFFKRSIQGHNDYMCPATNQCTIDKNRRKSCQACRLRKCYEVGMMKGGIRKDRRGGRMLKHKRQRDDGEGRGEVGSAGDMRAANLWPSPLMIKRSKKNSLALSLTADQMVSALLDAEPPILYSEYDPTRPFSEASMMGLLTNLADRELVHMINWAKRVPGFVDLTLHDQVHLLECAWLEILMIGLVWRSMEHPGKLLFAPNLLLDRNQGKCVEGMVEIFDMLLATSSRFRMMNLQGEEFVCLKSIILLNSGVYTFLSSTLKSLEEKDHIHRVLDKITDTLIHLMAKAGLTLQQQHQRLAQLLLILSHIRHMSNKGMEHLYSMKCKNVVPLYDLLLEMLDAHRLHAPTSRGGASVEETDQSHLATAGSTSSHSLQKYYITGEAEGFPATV
How it was run: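 Liver-derived HepG2 cells expressing chimeric nuclear receptor-Gal4 proteins from transient transfection were exposed for 24 hours. Gain of reporter mRNA signal versus DMSO, read by capillary electrophoresis of FAM-labelled PCR products, was recorded.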

[17] = target: Steroid hormone receptor ERR1 (Homo sapiens) (UniProt P11474); test: ATG_ERRa_TRANS: Attagene TRANS-FACTORIAL HepG2 Assay for human Estrogen-Related Receptor alpha (ERRa) (AID 2282971; active = hit-call score of the fitted dose curve at least 0.9, where 1 is the maximum); conditions: HepG2 Attagene TRANS reporter, ERRa transactivation
Sequence of Steroid hormone receptor ERR1 (Homo sapiens) (P11474 whole entry, looked up, the tested form may be a part): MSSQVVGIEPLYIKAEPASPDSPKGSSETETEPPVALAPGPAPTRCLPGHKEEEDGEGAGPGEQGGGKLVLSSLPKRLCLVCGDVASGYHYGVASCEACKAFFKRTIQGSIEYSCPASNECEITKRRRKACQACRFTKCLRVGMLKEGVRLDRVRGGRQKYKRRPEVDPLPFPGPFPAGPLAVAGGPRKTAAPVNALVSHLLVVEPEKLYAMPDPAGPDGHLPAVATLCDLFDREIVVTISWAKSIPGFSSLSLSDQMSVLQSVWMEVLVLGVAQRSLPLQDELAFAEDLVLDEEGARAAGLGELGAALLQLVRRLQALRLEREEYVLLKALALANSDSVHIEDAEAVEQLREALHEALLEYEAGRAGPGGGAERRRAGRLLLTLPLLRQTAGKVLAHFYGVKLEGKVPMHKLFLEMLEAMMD
How it was run: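 Reporter transcript induction was quantified by RT-PCR and capillary electrophoresis of FAM-labelled, HpaI-cut products after 24 h treatment of HepG2 cells carrying transiently transfected GAL4-UAS reporter units and an exogenous ERRa-Gal4 fusion; activity scored as increase over DMSO.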

[18] = target: X-box-binding protein 1 (Homo sapiens) (UniProt P17861); test: ATG_Xbp1_CIS: Attagene CIS-FACTORIAL HepG2 Assay for human X-box Binding Protein 1 (XBP1) (AID 2282972); conditions: HepG2 XBP1 cis-element reporter, Attagene multiplex; actives raise or lower the signal
Sequence of X-box-binding protein 1 (Homo sapiens) (P17861 whole entry, looked up): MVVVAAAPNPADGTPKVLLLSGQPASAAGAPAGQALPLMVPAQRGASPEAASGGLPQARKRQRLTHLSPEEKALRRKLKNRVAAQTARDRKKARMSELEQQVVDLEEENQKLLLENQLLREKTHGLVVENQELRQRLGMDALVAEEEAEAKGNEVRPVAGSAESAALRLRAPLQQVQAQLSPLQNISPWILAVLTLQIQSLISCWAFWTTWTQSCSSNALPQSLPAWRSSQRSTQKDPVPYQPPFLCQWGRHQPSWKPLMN
How it was run: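 Human hepatoma HepG2, cis-element reporter system, 24 h treatment; mRNA quantified by RT-PCR/CE fluorescence; fit relative to DMSO.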

[19] = ATG_GAL4_TRANS: Attagene TRANS-FACTORIAL HepG2 Assay for GAL4 (Internal Marker) (AID 2282976; active = hit-call score of the fitted dose curve at least 0.9, where 1 is the maximum); conditions: HepG2 Attagene TRANS GAL4 internal marker reporter
How it was run: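 First, HepG2 cells were transfected with reporter units under GAL4-UAS control. Next, they were treated with chemical for 24 h. Finally, RNA was reverse-transcribed, PCR-amplified, FAM-labelled and resolved by capillary electrophoresis, with induction scored against DMSO.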

[20] = ATG_M_19_TRANS: Attagene TRANS-FACTORIAL HepG2 Assay for M19 Transcription Factor (Internal Marker) (AID 2282974; active = hit-call score of the fitted dose curve at least 0.9, where 1 is the maximum); conditions: HepG2 Attagene TRANS-FACTORIAL M19 internal marker reporter
How it was run: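 Background-control readout: after 24 h chemical exposure of transfected HepG2 carrying GAL4-driven reporter units, RNA was reverse-transcribed, amplified, fluorescently labeled and sized by capillary electrophoresis; gain-of-signal fit against DMSO.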

Measured: AC50

CC/C=C\CCOC(C)=O
active: [3] 70 µM
not listed: [20]
inactive: all other assays above

Nc1cc(Cl)c(N)c(Cl)c1
active: [3] 37 µM
not listed: [17]
inactive: all other assays above

CCCCOc1ccc(N)cc1
not listed: [7]
inactive: all other assays above

CCc1c(Br)c(Br)c(Br)c(Br)c1Br
active: [1] 23.7 µM | [3] 8.3 µM
not listed: [19] | [20]
inactive: all other assays above

CO[Si](OC)(c1ccccc1)c1ccccc1
active: [3] 18.1 µM
not listed: [17]
inactive: all other assays above

FC(F)(F)C(F)(F)C(F)(F)C(F)(F)C(F)(F)C(F)(F)C(F)(F)I
active: [16] 3.7 µM
not listed: [19]
inactive: all other assays above

CCCCOCCOCCOC(=O)CCCCC(=O)OCCOCCOCCCC
active: [3] 26.9 µM
not listed: [17] | [20]
inactive: all other assays above

FC(F)(F)C(F)(F)C(F)(F)C(F)(F)C(F)(F)CCI
active: [3] 39.9 µM | [16] 41 µM
not listed: [7] | [19]
inactive: all other assays above

N=C(N)C(F)(F)C(F)(F)C(F)(F)C(F)(F)C(F)(F)C(F)(F)C(F)(F)F
active: [16] 40.6 µM
not listed: [17] | [19]
inactive: all other assays above

CC(C)(C)C(=O)CC(=O)C(F)(F)C(F)(F)C(F)(F)F
not listed: [19]
inactive: all other assays above

CCCCNc1ccccc1
active: [3] 100 µM
not listed: [17]
inactive: all other assays above

FC(F)(F)C(F)(F)CNCC(F)(F)C(F)(F)F
not listed: [17]
inactive: all other assays above

O=C(O)C(F)(F)C(F)(F)C(F)(F)C(F)(F)F
not listed: [7]
inactive: all other assays above

FC(F)(F)C(F)(F)C(F)(F)C(F)(F)C(F)(F)C(F)(F)C(F)(F)C(F)(F)F
inactive: all assays above
